The panel holds about 83,000 compounds, 20% with a hit somewhere; the sample as a whole holds those more often.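 Cell lines were cultured in 96-well plates, exposed to a single compound concentration, and assessed for percent growth 48 hours later.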 Unmarked numbers belong to inactive results. Active and inactive are the calls of the source. How the source made its calls: active means growth percent below 10; inactive means the rest.

For the assay, the system named is ACHN renal. Put plainly: NCI-60 one-dose screen, 48 h (100 = growth as untreated, 0 = no growth, -100 = all killed). The following applies: 10 µM unless noted.
On to `C[n+]1ccc(CCc2c[nH]c3ccccc23)cc1`, for which the growth was 90.9%.
To `O=C(CI)NC(=O)NC(=O)NCc1ccccc1` belongs -45.5% (active).
To `O=C1/C=C/[C@@H](O)[C@@H]2C[C@@H](O)C[C@H]2/C=C/CCC[C@@H](O)CCO1` belongs 104%.
To `CC/C=C\C[C@H](O)C/C=C1/C(=O)C=C[C@@H]1C/C=C\CCCC(=O)O` belongs 84.5%; to `CCCCNC(=O)c1cc([N+](=O)[O-])cc(C2CCCCC2)c1O`, 61.5%; to `CC(=C(c1ccc(OCCN2CCCCC2)cc1)c1ccc(OCCN2CCCCC2)cc1)c1ccc(Cl)cc1`, -99.1% (active).
Turning to `S=C(c1ccc2c(c1)OCO2)N1CCN(c2cccc(Cl)c2)CC1`, the growth was 34.6%.
For `COc1ccc(/C(C)=C(/c2ccc(OCCCN(C)C)cc2)c2ccc(OC(=O)c3ccccc3)cc2)cc1`, the growth was 111%.
To `Cc1c(CC(=S)N2CCOCC2)nnn1-c1cccc(C(F)(F)F)c1` belongs 106%; to `COc1cccc(/C=C/C(=O)c2cc3c(N)c(C(=O)Nc4cccc5ccccc45)sc3nc2C)c1`, 35%.
Regarding `COc1cc(OC)c2sc(-c3ccc(-n4cncc4-c4cc(OC)c(OC)c(OC)c4)cc3)nc2c1`, the growth is 70.2%.
Take `COC(=O)C(Cc1ccccc1)NC(=O)c1ccc(NC(=O)c2[nH]c(C)c(Cl)c2Cl)c(OC(C)C)c1` (stereo not given): the growth is 40.3%.
The result for `O=C(N/N=C\c1cccc([N+](=O)[O-])c1)N/N=C/c1cccc([N+](=O)[O-])c1` reads 98.6%; that for `COc1ccccc1N(C(C)=O)C1=C(Cl)C(=O)c2ccccc2C1=O`, -29.5% (active); that for `COc1cccc(CNc2c3ccccc3nc3ccccc23)c1`, 19.1%.
The result for `NC1(CO)COC(c2ccccc2)OC1` (stereo not given) reads 96.3%; that for `CO[C@H](C(=O)[C@@H](O)[C@@H](C)O)[C@@H]1Cc2cc3cc(O[C@H]4C[C@@H](O[C@H]5C[C@@H](O)[C@H](O)C(C)O5)[C@H](O)C(C)(O)O4)cc(O)c3c(O)c2C(=O)[C@H]1O[C@H]1C[C@@H](O[C@H]2C[C@@H](O[C@H]3C[C@@H](OC)[C@H](O)C(C)O3)[C@@H](O)C(C)O2)[C@H](O)C(C)O1` (stereo not given in full), 25.9%.
For `N#Cc1c(-c2ccccc2)nc(SCC(O)CN2CCOCC2)nc1N1CCOCC1` (stereo not given), the growth was 54.4%.
To `COc1cc(-c2nc3cc(Cl)c(Cl)cc3[nH]2)ccc1OCC(=O)N=Nc1c(O)[nH]c2ccc(Cl)cc12` belongs 29.2%.
For the compound `CNC(=O)c1ccccc1Nc1nc(Nc2cc(OC)c(OC)c(OC)c2)ncc1Br`, the growth was 12.5%.
To `C=C(C)[C@@H]1CC[C@]2(C(N)=O)CC[C@]3(C)[C@H](CC[C@@H]4[C@@]5(C)CC[C@H](OCCC#N)C(C)(C)[C@@H]5CC[C@]43C)[C@@H]12` belongs 74.1%.
`N#C/C(=C\C=C\c1ccc(-c2cc(Cl)ccc2Cl)o1)c1nc2ccccc2s1`: the growth is 90.5%.
To `COc1ccc(/C=C/C(c2cc(OC)c(OC)c(OC)c2)n2ccnc2)cc1O` (stereo not given) belongs 46.3%; to `Cc1ccc2nc(/C(C#N)=C(/CCCO)NC(Cc3ccccc3)C(=O)OCc3ccccc3)[nH]c(=O)c2c1` (stereo not given), 107%; to `N#C/C(=C\c1ccc(-c2cccc(C(F)(F)F)c2)o1)c1ccccc1`, 85.2%.
To `O=C(NC1CC(F)C1)c1cc2cccnc2n1-c1ccc(Cl)c(Cl)c1` (stereo not given) belongs 95.5%; to `CCNC(=O)Oc1ccc(/C(=C(/CC)Cc2ccccc2)c2ccc(OCCN3CCCC3)cc2)cc1`, 95.1%; to `COc1cc(C2C(C(=O)OCc3ccccc3)=C(C)NC(C)=C2C(=O)OCc2ccccc2)cc(OC)c1OC`, 16.2%.
To `CN(Cc1cc(Br)cc(Br)c1O)Cc1cc(Br)cc(Br)c1O` belongs 31.4%.
As to `Cc1c2cccnc2c(C)c2c1c1cc(CO)ccc1n2C`, the growth was 13.9%.
The result for `S=c1[nH]c(=S)c2c(-c3ccccc3)c(-c3ccccc3)oc2[nH]1` reads 106%; that for `CCC1S/C(=N\N=C(\C)c2cc3cc(Cl)ccc3o2)N(c2ccccc2)C1=O` (stereo not given), 103%.
The result for `CCN(CC)Cc1cc(Nc2ccnc3cc(Cl)ccc23)ccc1O` reads 100%; that for `CCOC(=O)C(Cc1ccc(OC)cc1)C(=O)OCC`, 44.7%; that for `CC1(C)CC[C@]2(C(=O)N[C@H](CO)Cc3ccccc3)CC[C@]3(C)C(=CC[C@@H]4[C@@]5(C)CCCNC(C)(C)[C@@H]5CC[C@]43C)[C@@H]2C1`, 101%.
The result for `CC(C)(C)n1cc(-c2ccnc(NCCNS(=O)(=O)c3ccc(O)cc3)c2)c(-c2cccc(O)c2)n1` reads 98.2%.
Regarding `CC1(C)C(N)=Nc2cc(OCCCN3Cc4ccccc4C3)c(OCC3CC3)cc21`, the growth was 96.6%.
To `CCOC(=O)C(=CNc1cnc(Nc2ccc(N3CCOCC3)cc2)nc1Oc1ccc(OC)cc1)C(=O)OCC` belongs 19%.
To `O=C(Nc1ccccc1O)c1ccc(CNC(=O)c2ccsc2Nc2ccnc(C(F)(F)F)c2)cc1` belongs 20.2%; to `CC(=O)ON1CCCC(P(=O)(OCCSC(=O)C(C)(C)C)OCCSC(=O)C(C)(C)C)C1=O` (stereo not given), 20.1%.
